In ChEMBL document CHEMBL3988442, “University of Dundee, Small-Polar-MMV Screening Library” (2021):
For some of these results: Results with a measured potency or affinity are listed apart.

Columns and labels:
Parameters in all cases: scale not given: direction of the effect not stated beside the values
[1] = biological target: Protein translocase subunit SecA (Escherichia coli (strain K12)) (UniProt P10408); assay: Assay to Identify E. coli SecA ATPase Inhibitors; format: functional; details: 30 µM
[2] = biological target: T1, Ubiquitin-activating enzyme e1, putative (Leishmania donovani (strain BPK282A1)) (UniProt E9BSI1); assay: Leishmania donovani Ubiquitin Activating Enzyme (LdE1); format: functional; details: 30 µM
T1 sequence (whole entry): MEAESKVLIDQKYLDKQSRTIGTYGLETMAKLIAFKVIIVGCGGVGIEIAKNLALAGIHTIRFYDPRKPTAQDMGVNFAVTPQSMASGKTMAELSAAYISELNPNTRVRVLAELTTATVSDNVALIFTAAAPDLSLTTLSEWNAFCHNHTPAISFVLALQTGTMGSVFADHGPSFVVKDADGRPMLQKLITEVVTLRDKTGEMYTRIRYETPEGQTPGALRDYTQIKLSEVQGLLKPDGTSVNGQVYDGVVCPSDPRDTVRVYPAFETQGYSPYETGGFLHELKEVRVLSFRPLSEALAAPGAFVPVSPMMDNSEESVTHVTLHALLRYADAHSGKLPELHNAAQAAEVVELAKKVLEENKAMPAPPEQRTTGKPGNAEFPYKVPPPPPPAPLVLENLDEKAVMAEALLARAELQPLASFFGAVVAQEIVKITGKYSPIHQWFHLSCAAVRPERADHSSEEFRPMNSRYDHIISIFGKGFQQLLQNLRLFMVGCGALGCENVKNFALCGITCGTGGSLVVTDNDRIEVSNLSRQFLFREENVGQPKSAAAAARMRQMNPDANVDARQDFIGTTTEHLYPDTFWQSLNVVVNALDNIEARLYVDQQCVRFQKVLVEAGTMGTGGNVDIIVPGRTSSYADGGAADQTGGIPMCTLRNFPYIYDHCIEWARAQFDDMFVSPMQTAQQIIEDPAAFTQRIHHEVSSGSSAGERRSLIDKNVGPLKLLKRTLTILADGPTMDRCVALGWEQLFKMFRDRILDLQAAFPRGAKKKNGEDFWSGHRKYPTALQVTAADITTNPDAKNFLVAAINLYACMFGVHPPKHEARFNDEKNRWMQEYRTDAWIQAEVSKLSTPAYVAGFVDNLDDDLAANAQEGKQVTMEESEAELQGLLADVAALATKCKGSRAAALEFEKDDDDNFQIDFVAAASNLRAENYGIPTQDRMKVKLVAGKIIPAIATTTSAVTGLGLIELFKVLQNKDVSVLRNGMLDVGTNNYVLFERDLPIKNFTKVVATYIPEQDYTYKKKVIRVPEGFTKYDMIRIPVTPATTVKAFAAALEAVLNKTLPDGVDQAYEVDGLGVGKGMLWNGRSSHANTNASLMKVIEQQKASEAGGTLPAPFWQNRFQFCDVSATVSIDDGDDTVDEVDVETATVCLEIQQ

[3] = biological target: AMP-activated protein kinase, AMPK (Homo sapiens) (UniProt P54646+O43741+P54619+Q9UGJ0+Q9Y478+Q13131+Q9UGI9); assay: AMP-dependent Kinase enzyme assay. An in vitro enzyme assay that detects ADP turnover that is directly proportional to AMPK activity. This uses naive AMPK that is activated during the assay with MK-8722; format: functional; details: 30 µM
[4] = biological target: Sialic acid-binding Ig-like lectin 9 (Homo sapiens) (UniProt Q9Y336); assay: Hs-Siglec9 ALPHAscreen SOP 20170721; details: 10 µM
[5] = system: Trypanosoma cruzi; assay: Trypanosoma cruzi phosphomannomutase and mannose-1-phosphate guanylyltransferase assay; format: functional; details: 10 µM
[6] = biological target: T2, Arginase-2, mitochondrial (Homo sapiens) (UniProt P78540); assay: in vitro enzyme assay to detect the production of urea directly proportional to the activity of Arginase II; format: functional; details: 33.3 µM; further: in the data most compounds retested in dose-response had high values
T2 sequence (whole entry): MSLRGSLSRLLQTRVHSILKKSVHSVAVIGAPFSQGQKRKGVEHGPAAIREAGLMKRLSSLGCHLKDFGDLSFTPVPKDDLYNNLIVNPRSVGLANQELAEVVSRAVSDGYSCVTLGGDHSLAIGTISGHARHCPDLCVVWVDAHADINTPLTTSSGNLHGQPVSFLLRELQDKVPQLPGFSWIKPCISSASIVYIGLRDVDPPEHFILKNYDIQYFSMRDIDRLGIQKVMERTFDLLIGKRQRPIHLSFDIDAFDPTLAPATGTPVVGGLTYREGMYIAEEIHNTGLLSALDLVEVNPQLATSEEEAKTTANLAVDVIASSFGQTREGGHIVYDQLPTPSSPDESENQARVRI

[7] = biological target: T3, Proteasome subunit beta (Trypanosoma cruzi) (UniProt O96673); assay: Trypanosoma cruzi proteasome chymotrypsin-like activity (TcProtChymo) assay.; further: in the data most compounds retested in dose-response had high values; format: functional; details: 9.37 µM
T3 sequence (whole entry): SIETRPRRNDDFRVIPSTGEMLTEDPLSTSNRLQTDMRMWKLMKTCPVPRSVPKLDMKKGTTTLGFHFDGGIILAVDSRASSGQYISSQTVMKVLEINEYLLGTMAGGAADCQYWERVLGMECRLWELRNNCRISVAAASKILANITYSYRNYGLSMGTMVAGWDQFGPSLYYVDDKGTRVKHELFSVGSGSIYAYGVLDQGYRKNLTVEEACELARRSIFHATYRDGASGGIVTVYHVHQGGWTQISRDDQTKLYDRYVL

[8] = species on record: Homo sapiens; assay: To identify inhibition of the IFN signalling (Jak-Stat) pathway via expression of an eGFP reporter gene under the control of an IFN-stimulated response element (ISRE) containing MxA promoter.; format: functional; details: 30 µM
[9] = biological target: T4, Tyrosyl-tRNA synthetase, putative (Trypanosoma cruzi (strain CL Brener)) (UniProt Q4DSP6); assay: Trypanosoma cruzi tyrosyl tRNA synthetase (TcYRS) _High Tyrosine SOP; format: functional; details: 30 µM; further: in the data most compounds retested in dose-response had high values
T4 sequence (whole entry): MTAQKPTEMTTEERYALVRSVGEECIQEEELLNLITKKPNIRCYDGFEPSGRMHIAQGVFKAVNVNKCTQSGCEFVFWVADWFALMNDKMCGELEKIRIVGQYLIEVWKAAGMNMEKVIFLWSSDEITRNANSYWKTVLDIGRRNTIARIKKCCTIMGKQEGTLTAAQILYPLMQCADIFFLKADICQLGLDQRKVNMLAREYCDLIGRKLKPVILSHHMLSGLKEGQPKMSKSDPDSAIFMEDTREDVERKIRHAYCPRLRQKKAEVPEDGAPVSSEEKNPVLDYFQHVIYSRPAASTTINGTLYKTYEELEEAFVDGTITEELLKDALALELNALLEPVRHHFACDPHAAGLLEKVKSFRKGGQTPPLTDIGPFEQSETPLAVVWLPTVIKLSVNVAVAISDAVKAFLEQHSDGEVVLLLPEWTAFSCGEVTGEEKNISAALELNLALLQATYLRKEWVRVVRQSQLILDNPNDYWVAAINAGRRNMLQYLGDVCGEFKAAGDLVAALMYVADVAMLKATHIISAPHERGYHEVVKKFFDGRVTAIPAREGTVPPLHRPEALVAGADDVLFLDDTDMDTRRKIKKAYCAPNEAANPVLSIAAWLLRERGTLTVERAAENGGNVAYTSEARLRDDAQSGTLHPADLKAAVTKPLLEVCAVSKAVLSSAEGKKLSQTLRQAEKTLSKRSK

[10] = biological target: T4, Tyrosyl-tRNA synthetase, putative (Trypanosoma cruzi (strain CL Brener)); assay: Trypanosoma cruzi tyrosyl tRNA synthetase (TcYRS) SOP; format: functional; details: 30 µM
[11] = biological target: Chromo domain-containing protein 1 (Saccharomyces cerevisiae (strain ATCC 204508 / S288c) (Baker's yeast)) (UniProt P32657); assay: ScCHD-1 Enzyme Inhibition Assay; format: functional; details: 30 µM; further: in the data most compounds retested in dose-response had high values
Chain of Chromo domain-containing protein 1 (Saccharomyces cerevisiae (strain ATCC 204508 / S288c) (Baker's yeast)) (P32657 whole entry, the tested form may be a part): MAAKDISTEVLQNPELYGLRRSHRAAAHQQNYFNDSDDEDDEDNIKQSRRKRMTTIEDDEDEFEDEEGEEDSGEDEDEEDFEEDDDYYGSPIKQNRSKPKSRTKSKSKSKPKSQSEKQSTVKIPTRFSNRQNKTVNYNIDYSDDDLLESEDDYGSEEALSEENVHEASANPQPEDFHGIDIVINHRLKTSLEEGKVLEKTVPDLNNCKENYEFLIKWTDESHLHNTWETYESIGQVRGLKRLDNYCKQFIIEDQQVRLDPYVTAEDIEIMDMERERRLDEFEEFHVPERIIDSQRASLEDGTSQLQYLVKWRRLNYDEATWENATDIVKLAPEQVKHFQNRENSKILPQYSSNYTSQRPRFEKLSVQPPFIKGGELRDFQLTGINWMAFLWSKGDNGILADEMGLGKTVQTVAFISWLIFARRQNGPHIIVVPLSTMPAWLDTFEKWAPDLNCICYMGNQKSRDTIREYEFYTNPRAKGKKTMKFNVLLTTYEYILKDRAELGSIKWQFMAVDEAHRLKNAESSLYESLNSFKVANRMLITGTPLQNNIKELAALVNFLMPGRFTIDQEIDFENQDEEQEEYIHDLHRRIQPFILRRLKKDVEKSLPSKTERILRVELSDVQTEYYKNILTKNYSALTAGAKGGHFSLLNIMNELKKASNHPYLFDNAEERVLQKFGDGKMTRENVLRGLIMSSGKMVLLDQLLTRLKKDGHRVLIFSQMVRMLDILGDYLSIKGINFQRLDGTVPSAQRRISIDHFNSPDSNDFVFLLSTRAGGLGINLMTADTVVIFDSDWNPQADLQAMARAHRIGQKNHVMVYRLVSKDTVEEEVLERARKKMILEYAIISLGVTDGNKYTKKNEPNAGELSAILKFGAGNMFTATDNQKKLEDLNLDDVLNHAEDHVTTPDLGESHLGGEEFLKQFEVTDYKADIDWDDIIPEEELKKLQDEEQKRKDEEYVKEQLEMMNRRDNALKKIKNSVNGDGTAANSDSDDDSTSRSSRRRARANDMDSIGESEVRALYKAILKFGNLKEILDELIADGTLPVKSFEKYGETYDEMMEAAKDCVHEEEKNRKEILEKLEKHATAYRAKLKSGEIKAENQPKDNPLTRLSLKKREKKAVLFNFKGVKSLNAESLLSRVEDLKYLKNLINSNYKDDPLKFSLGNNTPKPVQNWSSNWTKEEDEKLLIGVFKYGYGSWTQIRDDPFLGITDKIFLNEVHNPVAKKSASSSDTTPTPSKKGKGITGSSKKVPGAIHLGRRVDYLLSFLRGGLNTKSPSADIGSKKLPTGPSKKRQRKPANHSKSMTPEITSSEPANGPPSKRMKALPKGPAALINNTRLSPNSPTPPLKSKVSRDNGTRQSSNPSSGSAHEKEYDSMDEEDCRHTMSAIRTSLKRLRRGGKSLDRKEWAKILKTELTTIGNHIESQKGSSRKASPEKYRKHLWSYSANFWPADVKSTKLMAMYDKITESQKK

Chain of Protein translocase subunit SecA (Escherichia coli (strain K12)) (P10408 whole entry): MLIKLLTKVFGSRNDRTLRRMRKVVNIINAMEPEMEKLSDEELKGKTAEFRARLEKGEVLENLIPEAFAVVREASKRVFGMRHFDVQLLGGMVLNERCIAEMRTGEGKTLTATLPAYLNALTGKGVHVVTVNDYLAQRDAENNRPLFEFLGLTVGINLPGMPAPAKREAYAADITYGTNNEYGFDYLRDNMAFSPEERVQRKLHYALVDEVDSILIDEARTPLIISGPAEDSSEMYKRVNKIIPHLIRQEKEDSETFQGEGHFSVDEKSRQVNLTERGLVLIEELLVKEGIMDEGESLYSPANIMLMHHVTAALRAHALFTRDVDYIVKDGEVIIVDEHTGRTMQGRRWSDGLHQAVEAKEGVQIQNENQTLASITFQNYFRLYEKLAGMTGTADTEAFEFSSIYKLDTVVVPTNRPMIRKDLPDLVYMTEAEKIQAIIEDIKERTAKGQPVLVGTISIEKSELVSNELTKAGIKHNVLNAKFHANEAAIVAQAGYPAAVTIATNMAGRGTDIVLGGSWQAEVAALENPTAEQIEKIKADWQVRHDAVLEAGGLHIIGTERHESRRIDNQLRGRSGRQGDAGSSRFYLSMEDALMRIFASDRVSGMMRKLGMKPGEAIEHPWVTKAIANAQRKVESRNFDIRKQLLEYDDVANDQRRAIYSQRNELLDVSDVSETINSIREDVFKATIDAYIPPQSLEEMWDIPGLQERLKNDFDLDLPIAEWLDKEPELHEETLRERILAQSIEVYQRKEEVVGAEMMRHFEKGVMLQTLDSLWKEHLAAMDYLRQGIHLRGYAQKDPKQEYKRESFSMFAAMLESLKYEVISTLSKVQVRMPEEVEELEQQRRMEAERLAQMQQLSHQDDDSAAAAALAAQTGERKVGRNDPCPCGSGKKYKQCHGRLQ
Chain of Sialic acid-binding Ig-like lectin 9 (Homo sapiens) (Q9Y336 whole entry): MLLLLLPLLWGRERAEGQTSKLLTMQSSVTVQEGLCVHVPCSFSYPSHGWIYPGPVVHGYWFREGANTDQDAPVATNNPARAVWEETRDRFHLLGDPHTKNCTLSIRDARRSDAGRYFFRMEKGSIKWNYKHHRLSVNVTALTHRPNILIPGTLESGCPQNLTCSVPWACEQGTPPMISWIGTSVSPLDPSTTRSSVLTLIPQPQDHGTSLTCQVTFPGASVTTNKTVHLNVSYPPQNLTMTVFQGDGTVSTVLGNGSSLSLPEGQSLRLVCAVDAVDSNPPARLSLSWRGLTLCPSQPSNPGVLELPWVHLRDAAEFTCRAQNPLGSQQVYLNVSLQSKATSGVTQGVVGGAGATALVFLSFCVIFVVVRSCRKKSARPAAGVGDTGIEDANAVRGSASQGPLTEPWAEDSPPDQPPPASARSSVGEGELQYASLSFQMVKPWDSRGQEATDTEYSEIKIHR

| Structure (SMILES) | Percent Effect [1] [%] | Percent Effect [2] [%] | Percent Effect [3] [%] | Percent Effect [4] [%] | Percent Effect [5] [%] | Percent Effect [6] [%] | Percent Effect [7] [%] | Percent Effect [8] [%] | Percent Effect [9] [%] | Percent Effect [10] [%] | Percent Effect [11] [%] |
| --- | --- | --- | --- | --- | --- | --- | --- | --- | --- | --- | --- |
| Cc1nc(COCc2cnc3n2CCN(C2CCC2)C3C)cs1 (stereo not drawn) | -2.77 | 5.33 | -2.96 | 12.2 | 5.21 | -57.2 | 10.8 | -7.58 | 3.12 | 7.5 | -6.66 |
| CSCC(C)(O)CNC(=O)c1ccc(Br)cc1F (stereo not drawn) | -7.07 | 2.7 | -0.438 | 0.101 | 2.25 | 3.23 | 2.15 | -2.21 | 3.23 | 6.17 | -3.6 |
| Cc1ccc(CNCc2ccc(-n3nc(C)cc3C)nc2)cc1 | -1.16 | 13.2 | 0.483 | 7.65 | 1.5 | 0.383 | 11.4 | 6.18 | 9.31 | 19.5 | -9.49 |
| CN(Cc1cn2c(n1)CN(C(=O)CC1CC1)CC2)Cc1ccco1 | -3.7 | 2.67 | 8.42 | 1.6 | -0.197 | 8.16 | -3.44 | 20.3 | 5.32 | 14.1 | -0.584 |
| Cc1cc(CN2CCc3nn(C(C)C)c(=O)cc3C2)no1 | -6.46 | 0 | -5.64 | 2.16 | -0.781 | 0.833 | 14.1 | -0.957 | 7.92 | 8.54 | -7.52 |
| COC(=O)c1cccc(NS(=O)(=O)c2cnc(NC(C)=O)s2)c1 | 1.56 | 6.67 | -2.6 | 1.81 | -6.09 | -8.63 | 17.4 | -6.95 | 3.17 | 0 | -6.88 |
| NC(=O)COc1ccc(CNCc2ccc(F)c(F)c2)cc1 | -4.2 | 6.94 | 2.35 | -0.752 | 0.486 | 3.53 | 11.2 | -7.28 | 7.37 | 7.69 | -2.75 |
| Cc1nc(C)n(C2CCCN(C(=O)CCCOc3ccccc3)C2)n1 (stereo not drawn) | -1.32 | 0 | 6.84 | 4.93 | 1.5 | -2.85 | -1.18 | -22.8 | 2.91 | 9.76 | -5.8 |
